# This is a sample that favours compounds with a hit; in the whole collection about 10% have one here.
# GLS inhibitor: qHTS for Inhibitors of Glutaminase (GLS); GLS enzymatic activity, qHTS titration; Potency, µM (top dose mostly 45.5 µM), without a hit: at the highest dose activity change, negative = inhibition, most hits filed as inhibitors; actives 0.21% (n = 410,000); AID 624170, 2012; further: on the % scale 0 is the no-effect control and ±100 the full control effect
#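 hKGA; 45 mM KH2PO4 pH 8.2 + 0.02% Tween-20; cpd via pin tool; 1 mM Gln soln; GluOx/HRP/Amplex Red; RT 30 min; fluor. t0 & final.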
# HP1b binding inh: HTS for Inhibitors of HP1-beta Chromodomain Interactions with Methylated Histone Tails. Chromobox protein homolog 1 (Homo sapiens), P83916. AlphaScreen HP1-beta / biotin-H3K9me3 peptide binding. Potency, µM (titrated, usually from 114 µM), without a hit: top-dose activity change, negative = inhibition, actives largely listed as inhibitors. actives 0.56% (n = 390,000). AID 540317, 2011; further: nearly all actives have a fitted effect of over 70% in size
# Target sequence (P83916 whole entry, looked up): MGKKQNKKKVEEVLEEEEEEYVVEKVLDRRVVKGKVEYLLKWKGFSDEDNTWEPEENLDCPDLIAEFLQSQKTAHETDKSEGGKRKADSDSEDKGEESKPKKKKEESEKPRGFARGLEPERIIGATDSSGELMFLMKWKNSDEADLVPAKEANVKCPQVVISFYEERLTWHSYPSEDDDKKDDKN
#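 AlphaScreen: HP1-beta (50 nM) preformed 30 min with biotin-H3(1-18)K9me3 peptide (50 nM) in PBS pH 7.4, 0.01% Tween-20. Compound added for 30 min at RT, then streptavidin donor/nickel chelate acceptor beads (10 ug/mL) for 30 min.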
# JMJD2A Tudor: qHTS Assay for Inhibitors of JMJD2A-Tudor Domain. Lysine-specific demethylase 4A (Homo sapiens), O75164. AlphaScreen JMJD2A-Tudor / H3K4me3 peptide binding. Potency, µM (titrated, usually from 114 µM), inactives show at the top dose activity change, negative = inhibition, usual class: inhibitors. actives 4.4% (n = 390,000); further: on the % scale 0 is the no-effect control and ±100 the full control effect; nearly all actives have a fitted effect of over 50% in size
# L3MBTL1 inh: qHTS Assay for the Inhibitors of L3MBTL1. AID 485360, 2010. Potency, µM (highest dose often 57.1 µM), for the others: at the top dose activity, negative = inhibition, most hits filed as inhibitors. actives 0.66% (n = 230,000). AlphaScreen L3MBTL1–H3K9me1 peptide binding. Lethal(3)malignant brain tumor-like protein 1 (Homo sapiens), Q9Y468; further: on the % scale 0 is the no-effect control and ±100 the full control effect; nearly all actives have a fitted effect of over 60% in size
#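 L3MBTL1 (50 nM) pre-complexed 30 min with biotinylated H3(1-15)K9me1 peptide (75 nM), then compounds added for 30 min at room temperature; AlphaScreen streptavidin donor/nickel chelate acceptor beads (10 ug/mL final) read after 30 min dark incubation.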
# G9a inh: qHTS Assay for Inhibitors of Histone Lysine Methyltransferase G9a; G9a H3K9 monomethylation, AlphaScreen, 2 h; actives 8.8% (n = 350,000); Potency, µM (highest dose often 102 µM), for inactives: at the top dose activity, negative = inhibition, usual class: inhibitors; AID 504332, 2011; further: on the % scale 0 is the no-effect control and ±100 the full control effect; nearly all actives have a fitted effect of over 75% in size
# Target sequence (Q96KQ7 913-1193 limits assumed): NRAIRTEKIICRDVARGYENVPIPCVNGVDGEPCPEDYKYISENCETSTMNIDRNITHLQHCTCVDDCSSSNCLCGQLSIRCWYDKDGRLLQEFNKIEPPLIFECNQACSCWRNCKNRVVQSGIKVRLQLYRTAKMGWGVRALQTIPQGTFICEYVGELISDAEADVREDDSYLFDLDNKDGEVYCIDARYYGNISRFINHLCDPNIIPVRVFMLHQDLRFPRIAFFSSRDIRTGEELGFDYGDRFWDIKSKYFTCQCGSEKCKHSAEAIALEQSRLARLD
#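 Methyltransferase reactions run at room temperature for 2 h (20 nM enzyme, 500 nM biotin-H3K9 peptide, 20 uM SAM) after a 15 min compound preincubation; product detected by AlphaScreen beads and anti-H3K9me1 antibody.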
# BAZ2B block: qHTS Assay for Inhibitors of BAZ2B; Bromodomain adjacent to zinc finger domain protein 2B (Homo sapiens), Q9UIF8; AlphaScreen BAZ2B-H3K14Ac peptide displacement; Potency, µM (highest dose often 114 µM), without a hit: at the top dose activity change, negative = inhibition, hits mostly inhibitors; actives 4.4% (n = 360,000); AID 504333, 2011; further: on the % scale 0 is the no-effect control and ±100 the full control effect; nearly all actives have a fitted effect of over 60% in size
#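 Protein-peptide AlphaScreen: BAZ2B 50 nM, b-H3K14Ac 50 nM, 1x PBS pH 7.4 + 0.01% Tween-20. Preincubation 30 min RT; cpd 30 min RT (top 110 uM); beads 20 min RT, light-protected.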
# An asterisk follows results filed as active; ? = inconclusive; · = no result shown; [ ] = dose if it differs, or a comment. The call rests on the fitted dose curve; in most records, active means well fitted curve in the direction sought with a large enough effect; inconclusive means small, poorly fitted or top-dose-only effect, or another doubt; inactive means no such curve, though single readings can be large; an effect the other way counts as inactive or inconclusive. Potency means the concentration at half of the fitted maximal effect.
SMILES,GLS inhibitor,HP1b binding inh,JMJD2A Tudor,L3MBTL1 inh,G9a inh,BAZ2B block
COCC(C)NCc1ccc(OC)c(Br)c1 (stereo unspecified),2.8%,?,17.8µM*,11.2%,?,50.1µM*
CCOC(=O)C1=C(C)N=c2s/c(=C3\C(=O)Nc4ccccc43)c(=O)n2C1c1ccc2c(c1)OCO2 (stereo unspecified),3.2%,2.4%,?,-7.8%,?,-10.9%
CC1=Nc2ccccc2/C1=C/c1c(N)n2c(S(=O)(=O)C(C)C)nsc2nc1=O,0.0%,3.8%,-19.9%,·,13.0%,?
Oc1ccc2ccccc2c1C=Nc1ccccc1-c1nc2ccccc2[nH]1,29.7%,?,?,·,7.08µM*,2.1%
Cc1cc(C)nc(Nc2n[nH]c(COc3ccc(Cl)cc3)n2)n1,5.1%,25.0%,4.1%,7.9%,10.7%[59 µM],8.5%
COc1ccc(-n2c(=O)c3sc4ccccc4c3n(C)c2=O)cc1,-0.1%,28.7%,-15.2%,·,?,-1.6%
Fc1ccc(CN2CCCCCC2)c(F)c1,12.6%,?,?,-3.7%,-8.9%[12.7 µM],?
CCCCNC(=O)CN1C(=O)c2c(c3ccccc3n2C)C1c1ccc(OC)cc1 (stereo unspecified),4.0%,30.4%,0.0%,·,-1.5%[59 µM],-4.2%
CCOc1ccc(CNC(=O)c2cccc(NC(=O)N3CCSc4ncccc43)c2)cc1OC,-3.7%,7.2%,-10.3%,·,-9.6%[59 µM],-14.8%
Cc1ccc(/C=C2\SC(=S)N(CCCC(=O)Nc3cccc(C(=O)O)c3)C2=O)cc1,25.5%,?,39.8µM*,·,56.1%,-24.6%
C=CCn1cccc(/C=C/C(=O)c2ccc(C(C)(C)C)cc2)c1=S,-0.1%,?,31.6µM*,28.2µM*,?,11.2µM*
CN(CCOc1ccc(Cl)cc1)CC(O)c1ccccc1 (stereo unspecified),10.6%,70.8µM*,1.12µM*,·,3.55µM*,20µM*
CC(=O)c1ccc(-c2csc3ncnc(Sc4nnnn4C)c23)cc1,·,·,-19.9%,·,·,·
Cc1cccnc1Nc1nc(-c2ccccn2)cs1,22.3%,19.7%,44.7µM*,·,18.7%[12.7 µM],14.1µM*
CCCCn1c(N)c(N(CCC(C)C)C(=O)C2CC(=O)N(Cc3ccc(C)cc3)C2)c(=O)[nH]c1=O (stereo unspecified),0.2%,18.6%,0.0%,0.2%,?,20.6%
O=C(NCc1ccccc1Cl)c1nnc(Cc2ccc(Cl)cc2)o1,0.7%,39.3%,-1.7%,·,11.5%[59 µM],0.1%
O=C(CCN1CCN(c2ccc([N+](=O)[O-])cc2)CC1)c1ccc(Cl)cc1,-9.7%,2.6%,?,·,14.1µM*,?
Cc1cccc(C(=O)NNC(=O)c2ccccc2)c1,4.8%,26.8%,-1.1%,2.0%,22.6%,5.1%
CCOC(=O)Cc1ccc(NC(=O)N(Cc2ccc(CC)cc2)Cc2cn[nH]c2-c2ccc(OC)cc2)cc1,-0.3%,65.0%,19.5%,·,2.3%[59 µM],0.4%
CCc1ccc(OCCNc2cc(N3CCNC(C)C3)ccc2[N+](=O)[O-])cc1 (stereo unspecified),-0.2%,?,39.8µM*,-20.2%,3.7%[2.33 µM],35.5µM*
COc1cc(C(=O)NCC(=O)N/N=C/c2ccc(-c3cccc([N+](=O)[O-])c3)o2)cc(OC)c1OC,-11.3%,17.8%,-22.1%,·,10µM*,-23.1%
